Most compounds without a hit are left out; they make up all but 2.8% or so of the library.
MBNL1-CUG inh – qHTS Assay for Inhibitors of MBNL1-poly(CUG) RNA binding; Muscleblind-like protein 1 (Homo sapiens), Q9NR56; TR-FRET MBNL1-His/biotin-(CUG)12 binding, 665/545 ratio; Potency, µM (top dose mostly 57.5 µM), for inactives: top-dose activity change, negative = inhibition, actives largely listed as inhibitors; 280,000 tested, 0.036% active; AID 2675, 2010; active = well fitted inhibition curve with a large enough effect in the signal ratio, with a control signal flat, not every such curve was filed as active; inconclusive = small, poorly fitted or top-dose-only effect, or effect the other way, or a change in a side signal; inactive = no such curve, though single readings can be large or run the other way; the % refers to the signal ratio; note: potency is the fitted concentration of half-maximal effect; % is set by controls: 0 for no effect and ±100 for the full control effect
Target sequence (Q9NR56 whole entry, looked up): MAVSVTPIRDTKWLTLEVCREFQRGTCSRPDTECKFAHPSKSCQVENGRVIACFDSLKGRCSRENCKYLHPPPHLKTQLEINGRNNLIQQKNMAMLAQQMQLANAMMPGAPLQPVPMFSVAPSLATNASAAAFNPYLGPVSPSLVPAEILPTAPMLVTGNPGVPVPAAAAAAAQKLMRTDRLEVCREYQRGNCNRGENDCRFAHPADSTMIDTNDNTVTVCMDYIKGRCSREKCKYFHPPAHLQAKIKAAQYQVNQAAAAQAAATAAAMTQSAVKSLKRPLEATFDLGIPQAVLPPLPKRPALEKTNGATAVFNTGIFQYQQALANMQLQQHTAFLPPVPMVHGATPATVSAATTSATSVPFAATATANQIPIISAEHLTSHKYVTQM
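MBNL1-His + Biotin-(CUG)12, cpd titration 92 nM–58 uM; Tb anti-His Ab 0.055 ng/ul, SA-XL665 5 nM (final); 60 min RT; ratiometric 665/545 nm, Ex 340 nm; normalized to buffer and full-complex controls.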
D3 antag – qHTS of D3 Dopamine Receptor Antagonist: qHTS. max response, negative = inhibition, %. D3R cells, DiscoveRx beta-arrestin luminescence, antagonist mode; stronger effect = lower value. 360,000 tested, 2.5% active. AID 652054, 2013. D(3) dopamine receptor (Homo sapiens), P35462; in the data active = max response below about -50%; inconclusive = no clear call, values can overlap the other calls; note: % is set by controls: 0 for no effect and ±100 for the full control effect
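Cells plated overnight at 1500 cells/well, then exposed to library compounds with dopamine controls for 90 minutes at 37 degrees C. DiscoveRx reagent added for 30–60 minutes at room temperature; luminescence read, quantitative HTS format.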
Integrin act MD – qHTS for Activators of Integrin-Mediated Alleviation for Muscular Dystrophy. alpha7betagal myoblasts, beta-gal FDG fluorescence, 48 h. Potency, µM (top dose mostly 38.3 µM), for inactives: at the highest dose activation, most hits filed as activators. 350,000 tested, 0.064% active;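 note: potency is the fitted concentration of half-maximal effect; 100% = response of the positive control SU9516; nearly all actives have a fitted effect of over 60% in size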
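Alpha7betagal+/- myoblasts (passage 13) were plated 16-24 hr, then exposed to compounds (1:260 dilution of DMSO stock) for 48 hours at 37C. After MPER lysis, β-galactosidase reporter activity was read as FDG fluorescence (ex 480/em 540) after 30 minutes.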
CBFb RUNX1 block – qHTS Assay for Compounds Blocking the Interaction Between CBF-beta and RUNX1 for the Treatment of Acute Myeloid Leukemia; Runt-related transcription factor 1 (Homo sapiens) + Core-binding factor subunit beta …; AlphaScreen CBFb-His/RUNX1-biotin binding, biochemical; Potency, µM (titrated, usually from 59.8 µM), for inactives: at the top dose activity, negative = inhibition, hits mostly inhibitors; 230,000 tested, under 10 active; AID 1477, 2009; note: % of control where 0% means no effect
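Room-temperature protein-protein interaction test with 30 nM each of His-tagged CBF-beta and biotinylated RUNX1, 15 min with compound, then 90 min with nickel plus streptavidin beads. Signal read in AlphaScreen mode.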
D3 ag – qHTS of D3 Dopamine Receptor Agonist: qHTS; max activation, %; D3R DiscoveRx beta-arrestin cells, luminescence, 90 min; 410,000 tested, 0.58% active; in the data active = max activation above about 30%; note: 0% is about no effect
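Agonist-mode cell screen: cells plated at 1500/well and incubated overnight at 37 °C, then exposed to library compounds for 90 min at 37 °C. Detection reagent was added for 30–60 min at room temperature, and luminescence was read.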
PTHR1 agonist – qHTS for PTHR1 Agonists: Primary Screen. Parathyroid hormone/parathyroid hormone-related peptide receptor (Homo sapiens), Q03431. HEK293 GP2 PTHR1 cells, GloSensor cAMP luminescence, 1 h. Potency, µM (titrated, usually from 115 µM), without a hit: at the highest dose activation, hits mostly activators. 410,000 tested, 0.075% active; note: potency is the fitted concentration of half-maximal effect; nearly all actives have a fitted effect of over 55% in size
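HEK-293-derived GP2 cells expressing PTHR1 and a GloSensor cAMP reporter, 3,000/well, plated overnight, given luciferin plus IBMX (each 0.5 mM as added) for 1 h at 37 °C, then compound for 1 h at 37 °C. Luminescence was read after 15 min at room temperature.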
Active calls of the source: *; i = inactive; ? = inconclusive; nt = no result given; ! = repeats disagree; [ ] = remark or other dose. Unless noted, calls come from the whole dose curve; as a rule, active = well fitted curve in the direction sought with a large enough effect; inconclusive = small, poorly fitted or top-dose-only effect, or another doubt; inactive = no such curve, though single readings can be large; an effect the other way counts as inactive or inconclusive.

SMILES	MBNL1-CUG inh	D3 antag	Integrin act MD	CBFb RUNX1 block	D3 ag	PTHR1 agonist
CN1CCc2c(sc(NC(=O)c3ccc([N+](=O)[O-])o3)c2C(N)=O)C1	?	-56*	-57%	nt	-14	-22%
O=C(Nc1ccccc1SC(=O)c1ccccc1)c1ccccc1	nt	6	-23%	nt	3	-26%
Cc1c(C)n(C)c2ccc(C(=O)NCCCN3CCN(c4ccc(F)cc4)CC3)cc12	2%	-56*	-42%	nt	-19	i
CN(CCCOc1ccccc1Br)Cc1ccccc1	0%	-98*	0%	1%	-17	14%
Cc1ccc(C(=O)Nc2nnc(S(=O)(=O)N3CCOCC3)s2)cc1	-3%	-57*	1%	nt	-9	-43%
COC(=O)C(NC(=O)c1ccccc1C)(Nc1ncc(S(=O)(=O)c2ccc([N+](=O)[O-])cc2)s1)C(F)(F)F (stereo not drawn)	?	-77*	1%	-5%	-7	-25%[57.5 µM]
CC(C)(C)OC(=O)N(CC1CCNCC1)C(=O)c1[nH]c(C(F)(F)F)nc1-c1ccccc1	nt	10	nt	nt	3	-24%
CC(NC(=O)C(=O)N1CCCCC1)C(c1cccs1)N1CCN(c2ccccc2)CC1 (stereo not drawn)	-10%	-10	?	nt	4	i
Cc1ccc(C)c2nc3sc(C(=O)O)cc3cc12	?	-2	0%	-5%	7	i
O=c1[nH]ncc(N2CCN(Cc3ccccc3)CC2)c1Cl	?	-71*	-8%	4%	-15	i
CCN(CC(=O)Nc1ccc(NC(C)=O)cc1)CC(=O)Nc1ccc(Cl)c(Cl)c1	5%	-60*	5%	nt	-26	-7%
Cc1cc(/C=C2\SC(=S)NC2=O)c(C)n1-c1cccc(O)c1	nt	?	?	?	-4	-3%
Cc1[nH]n(-c2ccc([N+](=O)[O-])cc2)c(=O)c1C=NCCN1CCN(C(=O)c2ccc(Br)cc2)CC1	19%	-65*	-10%	-1%	-7	-33%
Cc1cc(C(=O)Nc2ccc(Nc3ccccc3)cc2)ccc1[N+](=O)[O-]	-7%	10	-2%	nt	0	-18%
CC(C)C(=O)C1=Cc2cccc([N+](=O)[O-])c2OC1N1CCOCC1 (stereo not drawn)	nt	-54*	-12%	nt	-8	-10%
O=C(CC1NCCc2ccccc21)Nc1ccc(Oc2ccccc2)cc1 (stereo not drawn)	1%	?	-18%	-9%	15	-9%
COc1ccc(CN2CCC(CO)(Cc3cccc(C(F)(F)F)c3)CC2)cc1Cn1cccn1	-4%	13	-59%	11%	-14	-86%
CCOc1ccccc1C(=O)NC1CC2CCCC(C1)N2Cc1ccc(C)cc1 (stereo not drawn)	2%	-80*	-8%	nt	-12	i
CCCCNCCOCCOc1ccc(F)cc1	-8%	-54*	10%	6%	-21	i
COc1ccc2nc(Nc3nc(CSc4nnnn4-c4ccccc4)cc(=O)[nH]3)nc(C)c2c1	-7%	-59*	2%	0%	7	i
N#C/C(=C\c1ccccc1)C(=O)NNS(=O)(=O)c1ccc(Br)cc1	nt	-6	6%	nt	3	-24%
COc1ccc(C(CNC(=O)Cc2ccccc2)N2CCCCC2)cc1 (stereo not drawn)	-2%	-19	201%	nt	-34	-4%
CN(CC(=O)NCCc1ccccc1)S(=O)(=O)c1cccs1	2%	-17	-10%	8%	-11	i
COc1ccc(C(=O)NC2CCCc3ccccc32)cc1OC1CCN(C(C)=O)CC1 (stereo not drawn)	-2%	0	-14%	nt	-4	i
COc1ccc(CCn2c(N)cc(=O)[nH]c2=O)cc1OC	-1%	-86*	5%	-2%	-13	-18%
SMILES	MBNL1-CUG inh	D3 antag	Integrin act MD	CBFb RUNX1 block	D3 ag	PTHR1 agonist
CC1(C)S[C@@H]2[C@H](NC(=O)C(c3ccccc3)S(=O)(=O)O)C(=O)N2[C@H]1C(=O)O (stereo partly drawn)	nt	nt	nt	nt	-13	nt
COc1ccc(OC)c2c1C(=O)c1ccccc1C2=O	?	14	-9%	2%	-1	-30%
Cn1c(=O)[nH]c(=O)c2c1nc(Br)n2CCSc1nc2ccccc2o1	1%	-70*	-18%[7.66 µM]	-5%	-6	-14%[57.5 µM]
O=[N+]([O-])c1cccc(COc2cccc(CN3CCCCC3)c2)c1	nt	-77*	-17%	nt	-62	i
O=C1C(Cl)=C(Nc2ccccc2)C(=O)c2ccccc21	?	-74*	-61%	6%	-49	-30%
COc1ccc(-c2cc(C3C4C=CCCC4(C)C(=O)N3Cc3ccccc3)ccc2F)cc1 (stereo not drawn)	nt	nt	nt	25%	nt	nt
COCc1cc(CNC(=O)C2CCC(=O)N(Cc3ccccc3F)C2)[nH]n1 (stereo not drawn)	-7%	-24	10%	nt	-7	-29%
COc1cccc(NC(=O)CC(C)S(=O)(=O)c2ccc3c(c2)NC(=O)CO3)c1 (stereo not drawn)	nt	nt	nt	nt	2	?
Cn1nnc(NC(=S)NC(=O)c2ccco2)n1	-25%	-72*	22%	-3%	-17	6%
CC1CCN(CCCCOc2ccc(Cl)cc2)CC1	-9%	-24	-33%	nt	-13	i
CCOC(=O)N=Nc1c2ccccc2c2nc3no[nH]c3nc12	?	-65*	-42%	-18%	-18	-45%
COc1ccc(-c2noc3c2-c2nc(-c4ccc(Cl)cc4)sc2CC3)cc1	-5%	-18	-15%	nt	2	-9%
CN(C)c1ccc(C=C2C=Cc3ccccc32)cc1	nt	-4	-14%	nt	-3	-16%
COc1ccccc1-c1ccnc2c(-c3ccc(Br)cc3)c(C)nn12	nt	nt	nt	nt	1	-37%
C=CCNC(=S)NNC(=O)c1cccn(Cc2ccc(Cl)cc2Cl)c1=O	-2%	-73*	-1%	-10%	-12	-8%[57.5 µM]
COc1ccc(NC(=O)C(C)n2nc(-c3ccc(C)c(C)c3)ccc2=O)cc1OC (stereo not drawn)	nt	nt	nt	nt	9	i
Cc1cc(C)n(CCC(=O)N/N=C/c2ccc(Br)c([N+](=O)[O-])c2)n1	?	-15	-42%	1%	2	-14%
Cc1cccc(C)c1-n1nnnc1C(c1cccc2ccccc12)N1CCN(C/C=C/c2ccccc2)CC1 (stereo not drawn)	nt	-107*	nt	nt	-11	4%

Screens as filed in PubChem.
